Assay results published in PubChem BioAssay AID1347076 (National Center for Advancing Translational Sciences (NCATS), 2019).
Screen size: about 400,000 compounds; about 13,000 (3.2%) were called active. Roughly 18% stayed inconclusive and do not appear here. Many of the other results were omitted from the sample, so actives are more common in it than they were. Unmarked numbers belong to inactive results. The call rests on the fitted dose curve; in most records, active means well fitted cell-killing curve with a large enough effect; inconclusive means small, poorly fitted or top-dose-only effect, or effect the other way; inactive means flat fitted curve, though single readings scatter.

Assay: qHTS assay for MDR1-selective chemotherapeutics: Primary screen using the drug-selected MDR subline cells KB-V1; further: nearly all actives have a fitted effect of over 60% in size
Details: KB-V1 MDR cells viability, CellTiter-Glo, 72 h; series mostly up to 46.1 µM; activity change, negative = cytotoxicity: at the top concentration
How it was run: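 KB-V1 MDR subline cells in DMEM (phenol-red free, 10% FBS) exposed to compounds in qHTS concentration series for 72 h at 37 degrees C. Viability read by CellTiter-Glo luminescence; concentration-effect curves fitted after normalization and correction.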
On the % scale 0 is the no-effect control and ±100 the full control effect; potency means the concentration at half of the fitted maximal effect.

Compound | activity change, negative = cytotoxicity [%] | Potency
O=C(CSc1nnc(-c2ccco2)n1-c1ccccc1)NCCc1ccccc1 | -20.9 | 
Cc1ccc(S(=O)(=O)N(C)CC(=O)NCC(c2ccc(F)cc2)N2CCOCC2)cc1 (configuration not stated) | -1.34 | 
COc1ccc(NC(=O)C2Cc3c(-c4cccc(NC(C)=O)c4)ccnc3O2)cc1OC (configuration not stated) | -18.5 | 
CC(C)(C)OC(=O)N(Cc1ccccc1)Cc1ccc(OCc2cccc(NC(=O)c3ccccc3)c2)cc1 | -2.42 | 
CNC(=O)C[C@H]1C(=O)N(c2ccc(OC)cc2)C[C@@H]1Cc1ccccc1 | -17.1 | 
CN(C)S(=O)(=O)c1cccc(NC(=O)Cc2ccsc2)c1 | 5.23 | 
Cc1oc(C)c2c(=O)cc(-c3ccc4c(c3)OCO4)cc(OC(=O)c3ccc(Cl)cc3)c12 | 17.3 | 
CCn1c(SCC(=O)Nc2nccs2)nnc1-c1ccco1 | -3.3 | 
CC(=O)C1=CCC(c2ccccc2)N(S(=O)(=O)c2ccc(C)cc2)C1 (configuration not stated) | 4.38 | 
COc1ccc(CCNC(=O)c2cc3sccc3n2C)cc1OC |  | 20.6 µM (active)
CC1(Oc2ccccc2-c2ccno2)CCN(Cc2ccc(-c3ccccc3)o2)C1 (configuration not stated) | 0 | 
COc1ccc(S(=O)(=O)NC(=O)C2(C)CCN2C(=O)c2ccccc2CCc2ccccc2)cc1 (configuration not stated) | -9.62 | 
CCCN1CCN(C(=O)CCCNC(=O)c2ccc(Cl)cc2)CC1 | -6.51 | 
O=C(CSc1nnc(-c2ccco2)n1Cc1ccccc1)NC(=O)NCc1ccco1 |  | 20.6 µM (active)
CCOc1ccc(Cl)cc1-c1cc(C(=O)NCc2cccs2)[nH]n1 | -10.2 | 
CCN(CC)C(=O)C(C)N1c2cccc3cccc(c23)S1(=O)=O (configuration not stated) | -11.9 | 
O=C(O)C1CCCCC1C(=O)Nc1ccc(Cl)cc1 (configuration not stated) | 15 | 
COc1cc([N+](=O)[O-])ccc1NC(=O)CN1CCCC1 | 1.92 | 
Cn1c(=O)c2c(nc(NCCc3ccccc3)n2Cc2ccccc2)n(C)c1=O |  | 6.51 µM (active)
Nc1c(C(=O)NCc2ccccc2)nnn1Cc1cccc(Cl)c1 |  | 9.2 µM (active)
CCCNC(=O)c1ccccc1NC(=O)CSCc1ccc(OC)cc1 | -14.4 | 
O=[N+]([O-])c1ccc(CN2CC(N3CC=CC3)CS2(=O)=O)cc1 (configuration not stated) | -6.04 | 
CCc1nc2cccnc2n1-c1ccc(CC(=O)Nc2c(C)cccc2C)cc1 | 7.03 | 
COC(=O)[C@]12CCCCC=C1N(Cc1ccc3c(c1)OCO3)C(=O)[C@H](CC(=O)N1CCOCC1)C2 | -24.6 | 
CCC(=O)N1CCc2cc(S(=O)(=O)NC(Cc3ccccc3)C(=O)NCc3ccccc3)ccc21 (configuration not stated) | 4.74 | 
CCS(=O)(=O)c1ccc(O)c(NC(=O)COc2ccc(Cl)cc2)c1 | 10.8 | 

Compound | activity change, negative = cytotoxicity [%] | Potency
CCOC(=O)C1C(c2ccc(O)cc2)NC(=O)NC1(O)C(F)(F)F (configuration not stated) | 18 | 
C=C1C=C(C(F)F)n2ncc(C(=O)NCCc3ccccc3OC)c2N1 | 0 | 
O=C(Nc1nc(-c2ccc3c(c2)OCO3)cs1)c1ccncc1 |  | 2.59 µM (active)
CCCN(CC1COc2ccccc2O1)C(=S)Nc1ccc(C)cc1 (configuration not stated) | 0.384 | 
CCc1ccccc1NC(=O)c1ccc2nc(CCc3ccccc3)oc2c1 | 11 | 
CS(=O)c1ccc(/C=C2\C=Cc3ccccc32)cc1 (configuration not stated) | 0 | 
COc1cccc(C(=O)Nc2nnc(S(=O)(=O)N(C)c3ccccc3)s2)c1 | 17.8 | 
O=C1OCC2=C1C(c1ccc(Cl)cc1)c1cc3c(cc1O2)OCO3 (configuration not stated) |  | 23.1 µM (active)
Cc1ccc(OCC(=O)NNC(=S)NCc2ccccc2)cc1 | 2.82 | 
O=C(NCCC1CCCCN1S(=O)(=O)c1cccs1)C(=O)Nc1ccc(F)cc1F (configuration not stated) |  | 14.6 µM (active)
COc1ccc(NC(=O)Cn2c(=O)cc(C)c3c(C)nn(-c4cccc(Cl)c4C)c32)cc1OC | 4.25 | 
Cc1ccc(CNC(=O)c2c(-c3ccccc3)noc2C)cc1 | 6.43 | 
Fc1ccc(-c2nnc(CSc3nnc(-c4ccc5c(c4)OCO5)o3)o2)cc1 | -1.24 | 
Cc1ccc(-c2nc3ccccc3[nH]2)cc1N |  | 10.3 µM (active)
Cc1ccc2c(c1)c1c(c(=O)n(-c3ccccc3)c(=O)n1CC(=O)c1ccc(Cl)cc1)n2C | -17.9 | 
CCN(CC)C(=O)CSc1nnc(-c2cccc(OC)c2)o1 |  | 11.6 µM (active)
Cc1ccc(Cn2cc(CN3CC(N4CCN(C)CC4)CS3(=O)=O)nn2)cc1 (configuration not stated) | -0.565 | 
COc1cc(C(=O)N2CCOC23CCN(Cc2ccccc2)CC3)cc(OC)c1OC | -15.3 | 
COC(=O)C[C@@H]1C=C[C@@H](NC(=O)c2cccnc2)[C@@H](CO)O1 | -2.5 | 
CC(C)Nc1ncnc2c1ncn2[C@H]1CN(Cc2ccncc2)C[C@@H](CO)O1 | 5.31 | 
CCS(=O)(=O)N1Cc2ccccc2CC1C(=O)Nc1nc2ccc(F)cc2s1 (configuration not stated) |  | 14.6 µM (active)
CC(=O)c1nn(-c2ccc(C)cc2)cc1C(=O)c1cccc(Br)c1 | 3.34 | 
CCOC(=O)C1CCCN(C(=O)c2cccc3ccccc23)CC1 (configuration not stated) | 2.97 | 
COc1ccc(COC[C@H](CC(C)C)N2CCN(C(=O)c3cccc(C(F)(F)F)c3)CCC2=O)cc1 | -8.45 | 
Cc1ccnc(SC2CC(=O)N(c3ccccc3)C2=O)n1 (configuration not stated) | 18.5 | 
CC(C)(C)C(=O)Nc1ccc(-c2cn3cccnc3n2)cc1 | 1.27 | 
